# Results published in article PMC8384837, “Expanding the binding specificity for RNA recognition by a PUF domain”.
# Experiments:
# Assay in all cases: yeast three-hybrid, YBZ-1, SC-Leu-His + 0.5 mM 3-AT, 4 days
# Conditions in all cases: tags: N-Gal4 AD-HA kept; label: inside an RPR1-promoter hybrid RNA with tandem MS2 sites; ssRNA
# [1] = target: T1, PUM1 PUF domain R6-SWG (Homo sapiens, UniProt Q14671 828-1176, N1043S;Y1044W;Q1047G)
# T1 sequence: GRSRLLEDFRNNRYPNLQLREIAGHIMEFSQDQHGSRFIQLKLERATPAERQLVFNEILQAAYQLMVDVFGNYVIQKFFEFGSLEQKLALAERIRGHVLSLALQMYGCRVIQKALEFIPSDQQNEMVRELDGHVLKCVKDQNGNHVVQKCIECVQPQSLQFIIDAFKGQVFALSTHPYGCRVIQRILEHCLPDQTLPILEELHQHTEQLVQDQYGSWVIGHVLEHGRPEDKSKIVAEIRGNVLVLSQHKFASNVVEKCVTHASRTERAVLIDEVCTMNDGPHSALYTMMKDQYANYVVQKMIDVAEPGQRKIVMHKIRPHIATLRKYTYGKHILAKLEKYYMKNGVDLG
# How it was run: (§1)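 Each repeat of the Pumilio-1 PUF domain was randomized at its three base-contacting residues, and these libraries were co-expressed from a centromeric plasmid with matching RNA elements in strain YBZ-1. After four days on SC-Leu (input) or SC-Leu-His + 0.5 mM 3-AT (selection), the repeat regions were PCR-amplified and Illumina-sequenced. The interaction score compares variant frequency between input and selection as a log change, computed in log2 with a pseudocount of 1 for absent variants.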
# [2] = target: PUM1 PUF domain R7-RCC (Homo sapiens, UniProt Q14671 828-1176, S1079R;N1080C;E1083C)
# How it was run: as §1
# [3] = target: PUM1 PUF domain R4-GNT (Homo sapiens, UniProt Q14671 828-1176, N971G;H972N;Q975T)
# How it was run: as §1
# [4] = target: PUM1 PUF domain R4-DWI (Homo sapiens, UniProt Q14671 828-1176, N971D;H972W;Q975I)
# How it was run: as §1
# [5] = target: PUM1 PUF domain R3-VYP (Homo sapiens, UniProt Q14671 828-1176, C935V;R936Y;Q939P)
# How it was run: as §1
# [6] = target: PUM1 PUF domain R5-SRM (Homo sapiens, UniProt Q14671 828-1176, C1007S;Q1011M)
# How it was run: as §1
# [7] = target: PUM1 PUF domain R1-RSE (Homo sapiens, UniProt Q14671 828-1176, S863R;R864S;Q867E)
# How it was run: as §1
# [8] = target: PUM1 PUF domain R3-LSK (Homo sapiens, UniProt Q14671 828-1176, C935L;R936S;Q939K)
# How it was run: as §1
# [9] = target: PUM1 PUF domain R2-PWL (Homo sapiens, UniProt Q14671 828-1176, N899P;Y900W;Q903L)
# How it was run: as §1
# [10] = target: PUM1 PUF domain R3-AIR (Homo sapiens, UniProt Q14671 828-1176, C935A;R936I;Q939R)
# How it was run: as §1
sequence,measurement,setting,value
GGCUAGAACUAGUGGAUCCCCCGGCGCCCGGCGGCUCGAGCCCGGGUAAGUGAAAAUAGUCUGCAUGCCGCCGGGCGCCAUGCCUGCAGGUCGACUCUAGAAAACAUG,binding signal,[1],1.35 log2 enrichment (interaction score)
GGCUAGAACUAGUGGAUCCCCCGGCGCCCGGCGGCUCGAGCCCGGGUAAGUCUAAAUAGUCUGCAUGCCGCCGGGCGCCAUGCCUGCAGGUCGACUCUAGAAAACAUG,binding signal,[2],2.43 log2 enrichment (interaction score)
GGCUAGAACUAGUGGAUCCCCCGGCGCCCGGCGGCUCGAGCCCGGGUAAGUGUAUAUAGUCUGCAUGCCGCCGGGCGCCAUGCCUGCAGGUCGACUCUAGAAAACAUG,binding signal,[3],3.55 log2 enrichment (interaction score)
GGCUAGAACUAGUGGAUCCCCCGGCGCCCGGCGGCUCGAGCCCGGGUAAGUGUAAAUAGUCUGCAUGCCGCCGGGCGCCAUGCCUGCAGGUCGACUCUAGAAAACAUG,binding signal,[4],6.41 log2 enrichment (interaction score)
same,binding signal,[5],5.74 log2 enrichment (interaction score)
same,binding signal,[1],4.18 log2 enrichment (interaction score)
same,binding signal,[6],2.84 log2 enrichment (interaction score)
GGCUAGAACUAGUGGAUCCCCCGGCGCCCGGCGGCUCGAGCCCGGGUAAGUGUAAAUCGUCUGCAUGCCGCCGGGCGCCAUGCCUGCAGGUCGACUCUAGAAAACAUG,binding signal,[7],2.49 log2 enrichment (interaction score)
GGCUAGAACUAGUGGAUCCCCCGGCGCCCGGCGGCUCGAGCCCGGGUAAGUGUAAAUGGUCUGCAUGCCGCCGGGCGCCAUGCCUGCAGGUCGACUCUAGAAAACAUG,binding signal,[7],0.71 log2 enrichment (interaction score)
GGCUAGAACUAGUGGAUCCCCCGGCGCCCGGCGGCUCGAGCCCGGGUAAGUGUAAUUAGUCUGCAUGCCGCCGGGCGCCAUGCCUGCAGGUCGACUCUAGAAAACAUG,binding signal,[5],2.9 log2 enrichment (interaction score)
same,binding signal,[8],5.2 log2 enrichment (interaction score)
GGCUAGAACUAGUGGAUCCCCCGGCGCCCGGCGGCUCGAGCCCGGGUAAGUGUACAUAGUCUGCAUGCCGCCGGGCGCCAUGCCUGCAGGUCGACUCUAGAAAACAUG,binding signal,[4],5.64 log2 enrichment (interaction score)
same,binding signal,[3],0.59 log2 enrichment (interaction score)
GGCUAGAACUAGUGGAUCCCCCGGCGCCCGGCGGCUCGAGCCCGGGUAAGUGUGAAUAGUCUGCAUGCCGCCGGGCGCCAUGCCUGCAGGUCGACUCUAGAAAACAUG,binding signal,[6],1.99 log2 enrichment (interaction score)
GGCUAGAACUAGUGGAUCCCCCGGCGCCCGGCGGCUCGAGCCCGGGUAAGUGUAAAGAGUCUGCAUGCCGCCGGGCGCCAUGCCUGCAGGUCGACUCUAGAAAACAUG,binding signal,[9],6.99 log2 enrichment (interaction score)
GGCUAGAACUAGUGGAUCCCCCGGCGCCCGGCGGCUCGAGCCCGGGUAAGUGUAAGUAGUCUGCAUGCCGCCGGGCGCCAUGCCUGCAGGUCGACUCUAGAAAACAUG,binding signal,[10],2.87 log2 enrichment (interaction score)
same,binding signal,[8],6.88 log2 enrichment (interaction score)
